Screens: PubChem, National Center for Advancing Translational Sciences (NCATS)
IL1B secr inh: inhibitors of inflammasome signaling (IL-1 beta secretion). THP-1 LPS/ATP IL-1B secretion, AlphaLISA, 16 h; stronger effect = lower value. activity change, % at 57.5 µM. actives 4.7% (n = 360,000). AID 743279; in the data active = activity change below about -50%; inconclusive = mostly about -30% to -49%
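Secreted IL-1B measured by AlphaLISA bead assay after 16 h compound exposure of THP-1 cells; compounds (final up to 57.5 uM) added 1 h before LPS (250 ng/mL) and ATP (1.25 mM) stimulation; lower signal means less secretion.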
VP16 counter: Gal4-VP16 reporter inhibition counter-screen; actives 3.5% (n = 310,000); Drosophila S2 Gal4-VP16 UAS-luciferase, luminescence, 20 h; Potency, µM (highest dose often 53.6 µM), actives largely listed as inhibitors; AID 2546;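 note: Gal4-VP16 expression switched on by copper sulfate through the metallothionein promoter; nearly all actives have a fitted effect of over 50% in size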
TDP1 cell CPT: growth inhibition of DT40 Tdp1-/-;hTDP1 cells with camptothecin (screen for TDP1 inhibitors) | chicken DT40 Tdp1-/-;hTDP1 cells + 20 nM CPT, ATP luminescence, 48 h | AID 686979 | Potency, µM (highest dose often 46.2 µM), usual class: inhibitors | actives 12% (n = 420,000); note: nearly all actives have a fitted effect of over 55% in size
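Cell growth measured by CellTiter-Glo luminescence after a minimum 48 h, 37 C compound exposure with 20 nM CPT in Tdp1-knockout DT40 cells stably expressing hTDP1, seeded 400/well; qHTS titration format.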
RORgamma inh: ROR gamma (mouse) transcription inhibition; P51450; Drosophila S2 Gal4-RORgamma UAS-luciferase reporter, 20 h; Potency, µM (series often up to 53.6 µM), usual class: inhibitors; actives 5.4% (n = 310,000); AID 2551; note: nearly all actives have a fitted effect of over 60% in size
Target sequence (P51450 whole entry, looked up, the tested form may be a part): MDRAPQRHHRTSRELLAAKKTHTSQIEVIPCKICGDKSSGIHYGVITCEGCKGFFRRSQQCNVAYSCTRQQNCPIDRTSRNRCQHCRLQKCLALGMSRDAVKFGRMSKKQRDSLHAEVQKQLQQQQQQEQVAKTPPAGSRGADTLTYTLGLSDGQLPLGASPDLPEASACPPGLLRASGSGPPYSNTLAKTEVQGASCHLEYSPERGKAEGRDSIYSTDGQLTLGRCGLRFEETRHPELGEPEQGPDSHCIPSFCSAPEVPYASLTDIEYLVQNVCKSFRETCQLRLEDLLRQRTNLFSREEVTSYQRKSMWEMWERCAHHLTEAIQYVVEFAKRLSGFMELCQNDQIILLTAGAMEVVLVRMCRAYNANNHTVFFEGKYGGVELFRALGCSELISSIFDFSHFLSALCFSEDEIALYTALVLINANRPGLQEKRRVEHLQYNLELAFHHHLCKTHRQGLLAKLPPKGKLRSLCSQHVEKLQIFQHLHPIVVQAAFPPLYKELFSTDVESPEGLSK
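Compounds are pin-transferred onto Drosophila Schneider cells expressing a copper-inducible Gal4–ROR gamma transactivation domain fusion. After 1 hr, copper sulfate is added to 700 uM final; luciferase is read 20 hr later.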
DT40 TDP1 no CPT: qHTS for Inhibitors of human tyrosyl-DNA phosphodiesterase 1 (TDP1): qHTS in cells in absence of CPT | DT40 Tdp1-/- hTDP1 cells, no CPT, ATP luminescence, 48 h | Potency, µM (series often up to 46.2 µM), usual class: inhibitors | actives 15% (n = 420,000); note: nearly all actives have a fitted effect of over 55% in size
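Seeded 400 DT40-hTDP1 cells/well (vehicle DMSO, no 20 nM CPT); pinned compounds; ≥48 hr at 37 °C; CellTiter-Glo luminescence as viability measure.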
LDHA block: blocks human lactate dehydrogenase A; purified LDHA, NADH/diaphorase-resazurin fluorescence; stronger effect = lower value; actives 0.15% (n = 480,000); P00338; activity change, % (values are at about 110 or 230 µM); in the data active = activity change below about -30%; inconclusive = mostly about -25% to -30%
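LDH5 2 nM; NADH 0.06 mM, pyruvate 0.2 mM; 200 mM Tris pH 7.4, EDTA, Tween-20; 5 min RT. Detection: diaphorase 0.133 mg/mL + resazurin 37 µM, fluorescence ex540/em590 at 0 and 20 min; normalized to enzyme-free and DMSO wells.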
A number is an active result; . = inactive; ? = inconclusive; / = no result given; [ ] = dose if it differs, or a comment. The list is not random: actives were taken first. Their share in the collection is about 18%. Unless noted, calls come from the whole dose curve; as a rule, active = well fitted curve in the direction sought with a large enough effect; inconclusive = small, poorly fitted or top-dose-only effect, or another doubt; inactive = no such curve, though single readings can be large; an effect the other way counts as inactive or inconclusive.

SMILES	IL1B secr inh	VP16 counter	TDP1 cell CPT	RORgamma inh	DT40 TDP1 no CPT	LDHA block
Nc1ncnc(Nc2ccc(F)c(Cl)c2)c1[N+](=O)[O-]	/	/	/	/	/	.
COCc1cccc(C(=O)NCc2ccc(C)cc2)c1	/	/	/	/	/	.
Cc1nn(C)c(Cl)c1CN1CCCC(CO)(Cc2cccc(Cl)c2)C1 (stereo not given)	.	.	14.6µM	.	14.6µM	.
CCOC(=O)c1ccc(NC(=S)N2CCCC(C)C2)cc1 (stereo not given)	.	?	.	12.6µM	?	.
CCN(CC)c1nc(-c2ccc(C(C)(C)C)cc2)nc2ccccc12	/	/	23µM	/	?	.
CCOC(=O)c1cnc2c(OC)cccc2c1Nc1ccc(N(C)C)cc1	/	/	/	/	/	.
CCOC(=O)NCc1ccc(Cl)cc1	/	/	/	/	/	.
CC(=NNC(=O)c1ccncc1)c1ccccc1O	.	/	0.18µM	/	0.13µM	.
CS(=O)(=O)Nc1ccc(-c2csc(NC3CC3)n2)cc1	/	/	/	/	/	.
COc1ccc(NC(=S)NC(=O)C2CCC2)cc1	?	11.2µM	.	8.91µM	.	.
Fc1ccc(Br)cc1C1C=C(c2cccnc2)Nc2ncnn21 (stereo not given)	.	.	16µM	.	16µM	.
CCC(=O)NC1=C(Nc2ccc(N)cc2)C(=O)c2ccccc2C1=O	.	?	?	13µM	8.2µM	.
CC(=O)C1=CCC(c2ccccc2)N(S(=O)(=O)c2cccc(C)c2)C1 (stereo not given)	.	/	16µM	/	13µM	.
CCN(C(=S)Nc1cc(S(=O)(=O)N2CCOCC2)ccc1Cl)c1cccc2ccccc12	.	22µM	18µM	?	?	.
Cc1nc(NC(=O)C(C)(C)C)sc1-c1csc(N)n1	.	/	?	/	23µM	.
Cc1cccc(NC(=S)/N=C(\N)Nc2nc(C)c3cc(C)ccc3n2)c1	?	4.5µM	21µM	7.1µM	23µM	.
COc1ccc(Cc2nc3c4c(C)c(C)n(-c5cc(C)ccn5)c4ncn3n2)cc1OC	/	/	/	/	/	.
CCN(CC)S(=O)(=O)c1cc(-c2nnc(-c3ccc(Br)cc3)o2)ccc1Cl	?	.	12µM	?	18µM	.
Cc1nn(-c2cccc(Cl)c2)nc1C(=O)Nc1cccc(C(=O)NC2CC2)c1	.	/	?	/	10.3µM	.
Cc1cc(C)cc(OCCC(=O)N(CC#N)C2CC2)c1	/	/	/	/	/	.
Cc1nc(NCc2ccc3c(c2)OCO3)c2oc3ccccc3c2n1	-52	.	.	?	.	.
CC(C)C[C@@H](COCc1cccc(Cl)c1)N1CCN(C(=O)c2cccc(C(F)(F)F)c2)CCC1=O	?	.	?	.	16µM	.
CCOC(=O)c1c(Nc2ccc(OCC)cc2)nnc(-c2ccccc2)c1-c1ccccc1	/	/	14.6µM	/	20.6µM	.
CCOC(=O)c1ccc(NC(=O)C2C3CCC(C3)C2C(=O)O)cc1 (stereo not given)	.	.	.	?	.	.
CC(C)NC(=O)C1CC1	/	/	/	/	/	.
SMILES	IL1B secr inh	VP16 counter	TDP1 cell CPT	RORgamma inh	DT40 TDP1 no CPT	LDHA block
COc1ccc(NC(=O)CCCN(C)S(=O)(=O)c2ccc(C)cc2)cc1	.	.	?	.	?	.
Cc1c(CCC(=O)N2CCCC2)c(=O)oc2cc(O)ccc12	/	/	/	/	/	.
CC(=O)Nc1ccc(-c2csc(NC(=O)c3ccc(C)o3)n2)cc1	?	.	13µM	.	9.2µM	.
CN(C)C(CNC(=O)CCc1ncc(-c2ccccc2F)o1)c1ccco1 (stereo not given)	/	/	/	/	/	.
Nc1ncnc2c1ccn2[C@H]1CN(Cc2ccc(Cl)cc2)C[C@@H](CO)O1	.	/	16.4µM	/	13µM	.
Cc1ccc(S(=O)(=O)N[C@@H](CC(C)C)C(=O)N2CCC(C(=O)N[C@@H](Cc3ccccc3)C(=O)O)CC2)cc1	.	.	?	.	?	.
O=C(O)c1cc(Cl)ccc1F	/	/	/	/	/	.
COc1ccc(Cl)cc1NC(=S)Nc1ccc(Cl)cn1	.	?	.	1.3µM	.	.
CCOC(=O)c1ccc(-c2ccc(-c3cc(=O)oc4cc(OC)c(OC)c(OC)c34)cc2)cc1	.	.	18µM	.	18µM	.
CC/C(C)=N\NC(=O)CCCCC(=O)N/N=C(\C)CC	/	/	/	/	/	.
CCCCOCC(O)Cn1c(C)nc2ccccc21 (stereo not given)	.	.	.	.[10 µM]	?	.
COc1ccc(/C(C)=C(\C#N)c2nc3ccccc3[nH]2)cc1	/	/	/	/	/	.
Cc1ccc(C)c(N(CC(=O)NC2CCCC2)C(=O)c2cc3cc4cc(C)ccc4nc3s2)c1	.	.	8.2µM	.	11.2µM	.
O=C(N/N=C/C(Br)=C/c1ccccc1)NC1CCCCC1	-94.1	?	9.2µM	?	14.6µM	.
O=C(Nc1ccc(Cl)c(S(=O)(=O)Nc2ccccc2Cl)c1)c1n[nH]c2ccccc12	/	/	/	/	/	.
COCCCN1C(=O)c2[nH]nc(-c3cc(C)cc(C)c3O)c2C1c1ccc(O)c(OC)c1 (stereo not given)	.	.	20.6µM	?	?	.
Cc1ccc(S(=O)(=O)NNC(=O)c2cnn(-c3ccccc3)c2-n2cccc2)cc1	.	.	1.6µM	.	1.5µM	.
COc1ccc(CN2CCN(CCSc3ccc(C)cc3)CC2)c(OC)c1OC	.	.	?	.	?	-37.5
Cc1cc(C)cc(NC(=O)C2CCN(S(=O)(=O)c3c(C)noc3/C=C/c3ccco3)CC2)c1	/	/	23µM	/	15µM	.
CCOC(=O)c1sc2nc(C(C)N3CCOCC3)[nH]c(=O)c2c1C (stereo not given)	/	/	/	/	/	.
S=C(NCCc1c[nH]c2ccccc12)Nc1ccc(Cl)cc1	/	/	/	/	/	.
CC(Oc1ccc(Cl)cc1Cl)C(=O)N/N=C1\CCCc2ccccc21 (stereo not given)	.	.	?	.	25.9µM	.
CC1Cc2cc(S(=O)(=O)CCC(=O)Nc3ccc(OC(F)(F)F)cc3)ccc2N1C(=O)C1CC1 (stereo not given)	/	/	7.31µM	/	5.8µM	.
CCOc1c(Cl)cc(C(=O)N(Cc2ccc(N(C)C)cc2)Cc2ccco2)cc1Cl	/	/	23.1µM	/	13µM	.
CC(C)C[C@@H](C(=O)NC1CCN(Cc2ccccc2)CC1)N1C(=O)N2CCc3c([nH]c4ccccc34)[C@@]2(C)C1=O	.	.	11.6µM	.	20.6µM	.
SMILES	IL1B secr inh	VP16 counter	TDP1 cell CPT	RORgamma inh	DT40 TDP1 no CPT	LDHA block
CCOC(=O)COc1nc(-c2ccco2)c2c(c1C#N)CCC2	/	/	/	/	/	.
Cc1cccc(NC(=O)C2CCN(S(=O)(=O)c3ccc4c(c3)OCCO4)CC2)n1	.	/	.	/	.	.
Cc1cccc(CN2CCc3c([nH]c4ccccc34)C2CC(C)C)n1 (stereo not given)	?	?	.	?	.	.
CC(C)C(C)NC(=O)CSc1ncnc2ccccc12 (stereo not given)	/	/	/	/	/	.
O=C(NCCc1c[nH]c2ccccc12)N[C@@H](Cc1ccccc1)C(=O)O	.	.	.	.	.	.
CN1CCN(S(=O)(=O)c2cccc(C(=O)Nc3cc(C(F)(F)F)ccc3N3CCCCC3)c2)CC1	-52	/	?	/	18µM	.
